Sampled rows, rich in hits. Any-hit rate of the full collection: about 6%.
DRD3 antagonist = qHTS of D3 Dopamine Receptor Antagonist: qHTS; max response, negative = inhibition, %; AID 652054, 2013; D3R cells, DiscoveRx beta-arrestin luminescence, antagonist mode; stronger effect = lower value; actives 2.5% (n = 360,000); in the data active means max response below about -50%; inconclusive means no clear call, values can overlap the other calls; further: on the % scale 0 is the no-effect control and ±100 the full control effect
Target sequence (P35462 whole entry, looked up): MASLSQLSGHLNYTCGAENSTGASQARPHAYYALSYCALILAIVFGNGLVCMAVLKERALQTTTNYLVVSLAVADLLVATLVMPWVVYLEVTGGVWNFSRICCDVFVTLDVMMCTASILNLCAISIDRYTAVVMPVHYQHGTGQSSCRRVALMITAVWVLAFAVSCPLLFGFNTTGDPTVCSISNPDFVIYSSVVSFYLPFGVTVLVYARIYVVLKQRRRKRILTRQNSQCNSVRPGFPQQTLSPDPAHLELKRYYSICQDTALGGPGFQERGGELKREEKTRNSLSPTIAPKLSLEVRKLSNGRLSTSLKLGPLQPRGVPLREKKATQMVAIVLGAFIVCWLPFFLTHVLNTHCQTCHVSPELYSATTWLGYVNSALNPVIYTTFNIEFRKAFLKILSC
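Cells plated overnight at 1500 cells/well, then exposed to library compounds with dopamine controls for 90 minutes at 37 degrees C. DiscoveRx reagent added for 30–60 minutes at room temperature; luminescence read, quantitative HTS format.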
D1 antagonist = Antagonist of Human D 1 Dopamine Receptor: qHTS; actives 3.2% (n = 360,000); HEK293 TREx D1 cells, calcium flux, dopamine EC80; stronger effect = lower value; activity change, negative = inhibition, % at 10 µM; in the data active means activity change below about -30%; further: on the % scale 0 is the no-effect control and ±100 the full control effect
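Tetracycline-induced HEK293 Trex D1 cells, force-coupled to calcium, dye-loaded; compounds added and read 180 s, then EC80 dopamine added and calcium flux tracked kinetically another 180 s.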
D1 ag = Allosteric Agonists of the Human D1 Dopamine Receptor: qHTS | actives 1% (n = 360,000) | AID 504660, 2011 | activation, % at 2 µM | HEK293 T-REx D1 cells, calcium flux, agonist mode | D(1A) dopamine receptor (Homo sapiens), P21728; in the data active means activation above about 30%; further: 0% is about no effect
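Agonism was scored from calcium flux recorded over 180 s (1 read/s) after pintool compound addition, following a 10-cycle baseline. Cells were inducible force-coupled HEK293 TREx D1, plated overnight at 30 C and loaded with no-wash calcium dye.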
D3 ag = qHTS of D3 Dopamine Receptor Agonist: qHTS; max activation, %; D3R DiscoveRx beta-arrestin cells, luminescence, 90 min; actives 0.58% (n = 410,000); D(3) dopamine receptor (Homo sapiens), P35462; in the data active means max activation above about 30%; further: 0% is about no effect
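Cells at 1500/well, incubated overnight, then treated with pinned compounds (dopamine as control) for 90 min at 37 degrees C. DiscoveRx reagent added for 30 - 60 minutes at room temperature; luminescence read.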
D1 potentiator = Potentiators of Human D1 Dopamine Receptor: qHTS | D(1A) dopamine receptor (Homo sapiens), P21728 | HEK293 TREx D1 cells, calcium flux, dopamine EC20 potentiation | potentiation, % at 10 µM | actives 0.036% (n = 360,000) | AID 504651, 2011; in the data active means potentiation above about 30%; further: 0% is about no effect
* = called active by the depositor; ? = inconclusive; · = no result shown; ! = a repeat was not active.

SMILES	DRD3 antagonist	D1 antagonist	D1 ag	D3 ag	D1 potentiator
COc1cccc(Cn2c(SCC(=O)N(C)c3ccccc3)nc3ccccc32)c1	·	3	3	-18	-1
CCCCCCSc1cc(-c2nc3cc(C)ccn3c2NCCCC)ccc1OC	54	25	4	-26	6
COc1ccccc1OCCNC(=O)c1cccc(S(=O)(=O)N2CCN(C)CC2)c1	-11	6	1	-12	5
CCCNC(=O)c1nnsc1S(=O)c1ccc(Cl)cc1 (centres undefined)	-78*	20	2	-21	-1
COc1ccccc1C(NC(=O)C1CCN(CCc2ccc(Br)cc2)CC1)c1ccccn1 (centres undefined)	?	·	·	-14	·
CCn1c(CNC(=O)Cc2ccc(OC)cc2)nnc1SCC(=O)NC1CCCCC1	21	-39*	0	7	-5
CCN(C(=O)CSc1nnc2nc(C)cc(C)n12)c1ccccc1	-5	1	2	-4	8
COc1ccc2oc(=O)c(C(=O)NCCc3c(C)[nH]c4ccc(Br)cc34)cc2c1	·	0	-1	3	-4
Cc1ccc(-c2nc3ccccc3[nH]2)cc1NC(=S)NC(=O)c1ccccc1Br	-51*	-10	0	-6	-2
CCOc1ccccc1CNC(=O)c1cc2oc3ccccc3c2n1CC	-20	-43*	1	8	-6
CCCCOc1ccc(C2c3c(oc4ccccc4c3=O)C(=O)N2c2nc(C)c(C(=O)OCC)s2)cc1OC (centres undefined)	·	-31*	0	4	-2
CCN(CC)c1ccc2cc(-c3nnc(Nc4ccc(C)cc4)s3)c(=O)oc2c1	·	-60*	421*	-1	-1
O=C(O)c1cccc(N/N=C/c2cc(Br)cc(Br)c2O)c1	-64*	-7	2	-7	-4
CCOc1ccccc1-n1nnc(S(=O)(=O)c2ccc(C)cc2)c1N	·	0	21	12	1
COc1ccc(-c2cn(Cc3ccc4c(c3)C(=O)c3ccccc3C4=O)nn2)cc1	8	-8	3	19	-8
O=C1CCC(=O)c2ccc3c4c(ccc1c24)CC3	2	·	·	-1	·
COc1cccc(N2CCN(c3ncc4c(n3)CCN(Cc3ccc(Br)cc3)C4)CC2)c1	·	5	0	-5	-1
CC(=O)c1cc(C#N)c(N2CCN(c3ccccc3)CC2)nc1C	-16	-43*	4	-2	-10
COc1cc(CN2CCCC(C)C2)ccc1OCc1ccccc1 (centres undefined)	-62*	37	1	-12	-6
CC(C)Cc1ccc(S(=O)(=O)N2CCN(c3ccccn3)CC2)cc1	0	-17	3	-7	-3
COC(=O)c1ccccc1NC(=O)c1ccc(-c2nc(COc3ccccc3)c(C)o2)cc1	·	0	0	-16	1
O=C(Nc1ncc(S(=O)(=O)c2ccc([N+](=O)[O-])cc2)s1)c1cccc2ccccc12	6	-4	56*	8	9
O=c1c(N=Nc2ccccc2)c[nH]n1-c1ccccc1	-62*	·	·	-19	·
O=C1CCC(C(=O)OCc2nnc(-c3ccccc3)o2)=NN1	?	3	0	-7	-3
CCN(CC)CCOC[C@H]1O[C@@H](O)[C@H](OCCN(CC)CC)[C@@H](O)[C@@H]1O	·	·	·	5	·
SMILES	DRD3 antagonist	D1 antagonist	D1 ag	D3 ag	D1 potentiator
O=C(/C=C/c1ccccc1Cl)c1ccc[nH]1	0	3	3	-3	-2
CN(C1CCCCC1)S(=O)(=O)c1ccc2c(c1)c(=O)c(C(=O)N1CCN(c3ccccc3F)CC1)cn2C	·	-2	-1	6	8
CN1CCN(c2ccc(NC(=O)c3ccc4ccccc4c3)cc2)CC1	?	-71*	10	-19	-16
CCc1ccccc1NC(=O)c1ccc2c(c1)nnn2C1CCCC1	·	-30*	5	-9	0
O=c1oc2c(CN3CCOCC3)c(O)ccc2c2c1CCC2	14	8	1	-4	0
Cc1ccc(N2CCN(CC3CC=CCC3)CC2)cc1 (centres undefined)	-141*	-24	1	-39	-11
O=C(/C=C\c1ccccc1)NC1CC(=O)N(c2ccccc2)C1 (centres undefined)	·	·	0	45*	-2

Screening results as filed in PubChem.
